Assay outcomes as filed in PubChem BioAssay.
A selection: hits, their analogues and other compounds. The true share with any hit is near 8%.
MCF10A rereplic – induces DNA re-replication in MCF 10a normal breast cells. MCF 10A DNA re-replication, Hoechst nuclear intensity, 48 h. Potency, µM (series often up to 46.1 µM), for inactives: at the highest dose activity, positive = re-replication, most hits filed as activators. actives 2.9% (n = 350,000). AID 624296; also: % of control where 0% means no effect; nearly all actives have a fitted effect of over 50% in size
SW480 rereplic – inducers of DNA re-replication in SW480 colon cancer cells; SW480 DNA re-replication, Hoechst DNA content imaging, 48 h; Potency, µM (top dose mostly 46.1 µM), without a hit: at the top dose re-replication activation, hits mostly activators; actives 1.8% (n = 340,000); also: % of control where 0% means no effect; nearly all actives have a fitted effect of over 55% in size
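Cells (250 per well) received 23 nL compound or DMSO by pin tool and were kept 48 hr at 37 C, 5% CO2. Nuclei were then stained with Hoechst for 40 min and scanned for DNA content.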
KB-3-1 cytotox – KB-3-1 parental cell cytotoxicity; KB-3-1 viability, CellTiter-Glo ATP luminescence, 72 h; Potency, µM (titrated, usually from 46.1 µM), hits mostly cytotoxic; actives 1.4% (n = 400,000); AID 1347075; also: % is scaled to controls: 0 for no effect and ±100 for the full control effect; nearly all actives have a fitted effect of over 60% in size
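Here the drug-naive KB-3-1 line serves as comparator for MDR sub-line selectivity; cells received compound titrations, 72 h at 37 °C, then CellTiter-Glo readout.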
KB-V1 cytotox – KB-V1 MDR subline cytotoxicity; KB-V1 MDR cells viability, CellTiter-Glo, 72 h; Potency, µM (highest dose often 46.1 µM), most hits filed as cytotoxic; actives 3.4% (n = 400,000); also: % is scaled to controls: 0 for no effect and ±100 for the full control effect; nearly all actives have a fitted effect of over 60% in size
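qHTS viability screen in drug-selected KB-V1 MDR cells: 72 h compound treatment at 37 degrees C, ATP luminescence end point.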
HT1080 IDH1KD tx – kills HT-1080 cells with IDH1 knockdown. HT-1080 IDH1 knockdown viability, ATP luminescence, 48 h. Potency, µM (highest dose often 46.1 µM), without a hit: at the top dose activity, negative = toxicity, hits mostly cytotoxic. actives 2% (n = 360,000). AID 686971;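 also: 0% = DMSO wells and -100% = cell-free medium wells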
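Cytotoxicity counter-line: IDH1KD HT-1080, 48 h, CellTiter-Glo. Curves classed by r2, magnitude and activity.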
HT1080NT lethal – kills 2HG-producing HT-1080-NT fibrosarcoma cells; HT-1080-NT fibrosarcoma viability, CellTiter-Glo ATP luminescence, 48 h; actives 1.6% (n = 360,000); AID 686970; Potency, µM (top dose mostly 46.1 µM), without a hit: at the top dose activity, negative = less viability, usual class: cytotoxic;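 also: NT is the 2HG producing partner of a matched IDH1 knockdown line; 0% = DMSO-treated cells and -100% = media-only wells without cells; nearly all actives have a fitted effect of over 55% in size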
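HT-1080-NT; 750 cells/well; 5% FBS RPMI; 48 h compound, 37 degrees C; CellTiter-Glo luminescence; curve fitting and curve-class assignment.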
Active calls of the source: *; i = inactive; ? = inconclusive; . = no result shown; [ ] = dose if it differs, or a comment. Calls follow the shape of the dose curve; as a rule, active = well fitted curve in the direction sought with a large enough effect; inconclusive = small, poorly fitted or top-dose-only effect, or another doubt; inactive = no such curve, though single readings can be large; an effect the other way counts as inactive or inconclusive. Potency is read from the fitted curve at half-maximal effect.

SMILES | MCF10A rereplic | SW480 rereplic | KB-3-1 cytotox | KB-V1 cytotox | HT1080 IDH1KD tx | HT1080NT lethal
Cc1cc(F)ccc1S(=O)(=O)N1CCCCC1CCNC(=O)C(=O)NCCN1CCOCC1 (stereo not given) | -3% | -7% | i | 16µM* | -1% | 6%
COc1ccccc1-n1c(SCC(=O)NCc2ccc3c(c2)OCO3)nc2cc([N+](=O)[O-])ccc21 | 16% | 5% | i | i | -15% | -23%
COc1ccc(-c2oc3cc(O)c(OC)c(O)c3c(=O)c2OC)cc1O | ? | ? | 0.82µM* | 0.65µM* | 0.58µM* | 0.41µM*
Cc1cc2nc(-c3ccc(SCC(=O)Nc4ccc(S(=O)(=O)N5CCCC5)cc4)nc3)[nH]c2cc1C | 21µM* | ? | i | i | ? | ?
CC(C)c1ccccc1NC(=O)CN1C(=O)c2cccc3cccc1c23 | . | . | i | i | . | .
O=C(NCc1ccc(N2CCCC2=O)cc1)Nc1cccc(Cl)c1 | ? | ? | i | 16µM* | -24% | -3%
COc1ccc2[nH]c3c4c(ccc3c2c1)C(=O)C=CC4=O | ? | 3.3µM* | 9.2µM* | i | 16µM* | 13µM*
O=C1Cc2ccccc2Sc2cc(OCCCN3CCCCC3)ccc21 | ? | 23µM* | i | ? | 7% | -3%
COc1ccccc1NC(=O)Cc1csc(NC(=S)Nc2ccc(C)cc2)n1 | ? | 21µM* | ? | 10µM* | 7.1µM* | 6.3µM*
COc1cc(C(=O)Nc2ccc3c(c2)Cc2ccccc2-3)cc(OC)c1OC | 8.2µM* | -2% | i | i | -13% | -2%
CN1CCC(Oc2ccc(Sc3ccccc3)cc2)CC1 | 31% | 11% | ? | ? | -18% | -11%
CC(=O)c1ccc(OCc2cn(CC(=O)c3ccc(O)cc3)nn2)c(C)c1 | . | . | i | i | 11% | 4%
COC(=O)c1ccc(C(=O)OC)c(NC(=S)N2CCN(c3ccccc3)CC2)c1 | 1% | ? | i | ? | -11% | -3%
COCCNCCCOc1ccc(Cl)cc1Br | 7% | 30% | i | i | ? | ?
CCCCCCCn1c(NC(=O)CC)nc2ccccc21 | 6.5µM* | -16% | ? | 9.2µM* | ? | -25%
Fc1ccc(N/N=C/c2cccnc2)c(F)c1 | -11% | -9% | i | i | 15µM* | ?
CC(C)Cn1c(=O)c(C(=O)N/N=C/c2cccc(F)c2)c(O)c2ccccc21 | 2% | 1% | 12µM* | 2.9µM* | -12% | -9%
Cc1c(CCC(=O)NCCc2ccccc2)c(=O)oc2c(C)c(O)ccc12 | . | . | i | i | . | .
COc1ccc(C(=O)CN2CCN(CCN3C(=O)c4cccc5cccc(c45)C3=O)CC2)cc1 | 23% | ? | i | i | -30% | -27%
CC1CCN(C(c2cccs2)c2nnnn2Cc2ccccc2)CC1 (stereo not given) | 3% | 0% | ? | 15µM* | -24% | -18%
COc1ccc(Nc2cc(C)c3ccc(O)cc3n2)cc1 | ? | ? | i | ? | -18% | 11%
COc1cc(NC(=O)CC(C)S(=O)(=O)c2cc3c4c(c2)CCN4C(=O)CC3)cc(OC)c1 (stereo not given) | . | . | i | ? | . | .
Cc1nc(-c2cccc(NC(=O)Cc3ccccc3)c2)cs1 | 9% | -8% | i | 16µM* | -3% | 2%
COCC(=O)N1CCC(c2nc3ccccc3[nH]2)CC1 | . | . | i | ? | -2% | -2%
O=C(Nc1ccc2c(c1)OCCO2)c1cccc(S(=O)(=O)N2CCOCC2)c1 | 4% | 6% | i | 21µM* | 0% | 8%
SMILES | MCF10A rereplic | SW480 rereplic | KB-3-1 cytotox | KB-V1 cytotox | HT1080 IDH1KD tx | HT1080NT lethal
Cn1cc(-c2cc3n(n2)CCC(=O)N3CCCC(=O)Nc2ccccc2F)c2ccccc21 | . | . | i | i | . | .
CC(C)c1ccc(NC(=O)C(Cc2ccccc2)NS(=O)(=O)c2ccc3c(c2)oc(=O)n3C)cc1 (stereo not given) | . | . | i | i | . | .
COc1cc(C(=O)OCC(=O)NCCCc2ccccc2)ccc1OCC(C)C | 10% | 4% | i | i | 10% | 17%
CC(=O)/C(=N\Nc1ccccc1)Sc1cccc2cccnc12 | -7% | 0% | i | i | -4% | -8%
CCn1c(C(=O)N2CCC(Cc3ccccc3)CC2)cc2sccc21 | 21µM* | 1% | i | i | -5% | 1%
COc1ccc(NC(=O)Cn2cc(C(=O)c3ccccc3OC)c(=O)c3ccc(C)nc32)cc1OC | . | . | i | i | . | .
O=C1c2cccc3cccc(c23)N1Cc1cccc(F)c1 | 26µM* | ? | ? | i | -4% | 0%
COC(=O)c1sc2ccccc2c1-n1cccc1C(=O)C(=O)Nc1ccc(C)cc1 | 0% | -2% | ? | 9.2µM* | -6%[9.24 µM] | -6%
Cc1cn([C@@H](CCCCNC(=O)OC(C)(C)C)C(=O)NCCCCCCCCCCC(=O)N2CCN(C(=O)OC(C)(C)C)CC2)nn1 | ? | 3% | ? | i | ? | 21µM*
O=C(NC1CCOc2ccccc21)c1ccccn1 (stereo not given) | -14% | -5% | i | ? | 8% | 7%
Fc1ccccc1-c1nnc2n1N=C(c1ccc(OC(F)F)c(OCC3CC3)c1)CS2 | -18% | -5% | i | i | . | .
COc1cc(-c2nnc(NC(=O)CCS(=O)(=O)c3ccc(F)cc3)o2)cc(OC)c1OC | 16µM* | 23% | i | i | ? | -4%
